Measurements as given in the supplement of paper PMC10849652.
About 7,900 targets were measured; listed, in parts, are those with a hit and a random draw of the rest. About 0.6% of all pairs of compound and target were hits. Unmarked numbers belong to inactive results.

Columns and labels:
Assay in all cases: log2 fold change, soluble protein after heating vs DMSO (PISA); higher = thermal stabilisation; K562 cells, 10 uM, 30 min; active = over 0.2 and 3.5 SD of the protein, either way, in both replicates (recomputed)
erlotinib = compound: C#Cc1cccc(Nc2ncnc3cc(OCCOC)c(OCCOC)cc23)c1 [erlotinib]
Procedure, shortened: (§1)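 K562 cells at 2×10^6 cells/mL were exposed to 10 μM compound for 30 min, then aliquots were heated for 3 min across 48°C-58°C, pooled, and extracted in PBS containing 0.5% NP-40 at 4°C. The supernatant after 21,000xg for 90 min was taken as soluble protein and measured by TMTpro 16plex LC-MS/MS with channel sums equalised. Thermal stability is reported relative to control samples, with values from duplicates. Fold changes are given on a log2 scale.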

[1] = compound: C/C(=N\NC(=O)C1=CC(=CC=C1)S(=O)(=O)N2CCOCC2)/C3=C(C=CC(=C3)Cl)O
Procedure, shortened: as §1

[2] = compound: C1=CC(=C(C=C1Cl)C2=NC3=NC=CN=C3C(=N2)NC4=CC=NC=C4)F
Procedure, shortened: as §1

[3] = compound: C1=CC(=CC=C1C2=NC3=C(N2)C=C(C=C3)C(=O)N)OC4=CC=C(C=C4)Cl
Procedure, shortened: as §1

[4] = compound: C1=CC2=C(C=CC(=C2)/C=C\3/C(=O)NC(=NCC4=CC=CS4)S3)N=C1
Procedure, shortened: as §1

[5] = compound: C1=CC2=NC=CN=C2C=C1/C=C/3\C(=O)NC(=O)S3
Procedure, shortened: as §1

[6] = compound: C1=CC=C(C=C1)C2=NC(=C(N2)C3=CC=NC=C3)C4=CC(=C(C=C4)Cl)O
Procedure, shortened: as §1

[7] = compound: C1=CC=C2C(=C1)C3=NNC4=CC=CC(=C43)C2=O
Procedure, shortened: as §1

[8] = compound: C1CCN(C1)C(=O)NC2=CC=CC(=C2)NC3=NC=C(C(=N3)NCCC4=CN=CN4)Br
Procedure, shortened: as §1

[9] = compound: C1CN(CCC1(CC2=CC=C(C=C2)Cl)N)C3=NC=NC4=C3C=CN4
Procedure, shortened: as §1

IRAK-1-4 Inhibitor I = compound: C1COCCN1CCN2C3=CC=CC=C3N=C2NC(=O)C4=CC(=CC=C4)[N+](=O)[O-] [IRAK-1-4 Inhibitor I]
Procedure, shortened: as §1

ibrutinib = compound: C=CC(=O)N1CCC[C@@H](n2nc(-c3ccc(Oc4ccccc4)cc3)c3c(N)ncnc32)C1 [ibrutinib]
Procedure, shortened: as §1

[10] = compound: CC(=O)c1cnc2ccc(-c3cc(Cl)c(O)c(Cl)c3)nc2c1N[C@H]1CC[C@H](CN(C)C)CC1
Procedure, shortened: as §1

ralimetinib = compound: CC(C)(C)Cn1c(N)nc2ccc(-c3[nH]c(C(C)(C)C)nc3-c3ccc(F)cc3)nc21 [ralimetinib]
Procedure, shortened: as §1

[11] = compound: CC(C)(O)CC(=O)NCCn1ccc2ncnc(Nc3ccc(Oc4cccc(C(F)(F)F)c4)c(Cl)c3)c21
Procedure, shortened: as §1

[12] = compound: CC(C)C1=C2N=C(C=C(N2N=C1)NCC3=CC=CC=C3)NCCCCCCN
Procedure, shortened: as §1

[13] = compound: CC(C)C[C@@H](C=O)NC(=O)[C@H](CC(C)C)NC(=O)[C@H](CC(C)C)NC(=O)OCc1ccccc1
Procedure, shortened: as §1

pinometostat = compound: CC(C)N(C[C@H]1O[C@@H](n2cnc3c(N)ncnc32)[C@H](O)[C@@H]1O)[C@H]1C[C@@H](CCc2nc3cc(C(C)(C)C)ccc3[nH]2)C1 [pinometostat]
Procedure, shortened: as §1

[14] = compound: CC1=C(C(CC(=O)N1)C2=CC=C(C=C2)C(F)(F)F)C(=O)NC3=C(C=C4C(=C3)C=NN4)F
Procedure, shortened: as §1

[15] = compound: CC1=C(C2=C(C=C1)C(=O)C3=CC=CC=C3N2CCCN)C
Procedure, shortened: as §1

Sequence of UniProt Q01082 (Q01082 whole entry, looked up): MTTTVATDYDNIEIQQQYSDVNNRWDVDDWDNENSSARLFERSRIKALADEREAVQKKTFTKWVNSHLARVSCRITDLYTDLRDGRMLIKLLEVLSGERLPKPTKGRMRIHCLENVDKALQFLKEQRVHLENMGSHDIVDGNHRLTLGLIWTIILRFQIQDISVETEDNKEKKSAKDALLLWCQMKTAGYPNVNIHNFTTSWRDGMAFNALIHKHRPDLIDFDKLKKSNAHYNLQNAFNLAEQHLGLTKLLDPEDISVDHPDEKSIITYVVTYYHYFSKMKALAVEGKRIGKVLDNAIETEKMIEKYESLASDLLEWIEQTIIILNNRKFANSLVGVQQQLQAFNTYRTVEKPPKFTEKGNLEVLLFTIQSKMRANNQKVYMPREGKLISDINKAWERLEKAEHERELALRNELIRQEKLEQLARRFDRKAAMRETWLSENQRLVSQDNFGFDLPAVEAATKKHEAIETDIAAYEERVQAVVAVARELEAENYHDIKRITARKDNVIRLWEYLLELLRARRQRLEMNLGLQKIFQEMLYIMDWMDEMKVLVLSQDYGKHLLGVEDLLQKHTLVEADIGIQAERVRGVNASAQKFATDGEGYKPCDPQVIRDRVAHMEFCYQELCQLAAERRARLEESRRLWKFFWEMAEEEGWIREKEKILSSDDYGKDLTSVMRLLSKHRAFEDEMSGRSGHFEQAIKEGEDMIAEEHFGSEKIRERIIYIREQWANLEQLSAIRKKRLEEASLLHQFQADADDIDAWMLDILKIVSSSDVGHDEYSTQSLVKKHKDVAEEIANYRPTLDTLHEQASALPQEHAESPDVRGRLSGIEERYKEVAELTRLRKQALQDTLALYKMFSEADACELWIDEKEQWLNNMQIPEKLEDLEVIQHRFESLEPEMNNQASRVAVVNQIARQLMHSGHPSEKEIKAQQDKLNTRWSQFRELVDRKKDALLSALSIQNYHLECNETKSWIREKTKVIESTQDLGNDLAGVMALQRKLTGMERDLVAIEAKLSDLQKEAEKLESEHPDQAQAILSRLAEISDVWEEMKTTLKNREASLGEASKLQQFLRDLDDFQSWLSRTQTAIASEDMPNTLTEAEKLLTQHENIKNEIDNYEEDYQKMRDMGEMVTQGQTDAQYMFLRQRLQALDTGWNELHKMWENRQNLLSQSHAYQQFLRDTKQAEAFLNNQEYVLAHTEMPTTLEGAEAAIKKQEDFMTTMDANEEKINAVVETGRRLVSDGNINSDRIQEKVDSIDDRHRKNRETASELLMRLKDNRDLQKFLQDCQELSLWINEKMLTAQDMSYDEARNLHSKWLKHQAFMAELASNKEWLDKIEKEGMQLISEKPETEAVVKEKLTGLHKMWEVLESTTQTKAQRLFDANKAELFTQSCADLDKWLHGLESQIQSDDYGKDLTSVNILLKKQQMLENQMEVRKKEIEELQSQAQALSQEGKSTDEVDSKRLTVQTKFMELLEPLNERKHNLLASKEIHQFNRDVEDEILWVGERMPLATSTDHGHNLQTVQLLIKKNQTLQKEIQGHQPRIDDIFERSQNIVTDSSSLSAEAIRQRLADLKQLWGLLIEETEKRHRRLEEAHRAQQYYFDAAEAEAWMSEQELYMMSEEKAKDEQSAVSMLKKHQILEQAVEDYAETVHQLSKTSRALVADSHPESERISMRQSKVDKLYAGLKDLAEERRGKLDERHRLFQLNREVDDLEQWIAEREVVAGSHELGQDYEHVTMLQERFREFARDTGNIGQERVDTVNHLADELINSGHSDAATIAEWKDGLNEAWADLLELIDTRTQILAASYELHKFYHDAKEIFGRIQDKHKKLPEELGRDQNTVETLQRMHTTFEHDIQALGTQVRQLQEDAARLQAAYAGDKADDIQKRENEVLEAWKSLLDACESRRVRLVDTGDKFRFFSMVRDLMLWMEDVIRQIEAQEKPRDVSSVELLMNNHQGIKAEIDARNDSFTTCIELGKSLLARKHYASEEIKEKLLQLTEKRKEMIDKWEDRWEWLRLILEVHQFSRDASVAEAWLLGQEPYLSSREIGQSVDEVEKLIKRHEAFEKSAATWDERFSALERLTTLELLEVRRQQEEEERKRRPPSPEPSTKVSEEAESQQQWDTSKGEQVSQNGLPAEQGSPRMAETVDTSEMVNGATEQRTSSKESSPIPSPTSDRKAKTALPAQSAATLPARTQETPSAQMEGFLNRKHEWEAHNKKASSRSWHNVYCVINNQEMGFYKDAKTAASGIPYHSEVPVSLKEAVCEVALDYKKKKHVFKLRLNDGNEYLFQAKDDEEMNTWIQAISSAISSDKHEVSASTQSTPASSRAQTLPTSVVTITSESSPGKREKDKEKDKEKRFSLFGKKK
Sequence of UniProt Q99805 (Q99805 whole entry, looked up): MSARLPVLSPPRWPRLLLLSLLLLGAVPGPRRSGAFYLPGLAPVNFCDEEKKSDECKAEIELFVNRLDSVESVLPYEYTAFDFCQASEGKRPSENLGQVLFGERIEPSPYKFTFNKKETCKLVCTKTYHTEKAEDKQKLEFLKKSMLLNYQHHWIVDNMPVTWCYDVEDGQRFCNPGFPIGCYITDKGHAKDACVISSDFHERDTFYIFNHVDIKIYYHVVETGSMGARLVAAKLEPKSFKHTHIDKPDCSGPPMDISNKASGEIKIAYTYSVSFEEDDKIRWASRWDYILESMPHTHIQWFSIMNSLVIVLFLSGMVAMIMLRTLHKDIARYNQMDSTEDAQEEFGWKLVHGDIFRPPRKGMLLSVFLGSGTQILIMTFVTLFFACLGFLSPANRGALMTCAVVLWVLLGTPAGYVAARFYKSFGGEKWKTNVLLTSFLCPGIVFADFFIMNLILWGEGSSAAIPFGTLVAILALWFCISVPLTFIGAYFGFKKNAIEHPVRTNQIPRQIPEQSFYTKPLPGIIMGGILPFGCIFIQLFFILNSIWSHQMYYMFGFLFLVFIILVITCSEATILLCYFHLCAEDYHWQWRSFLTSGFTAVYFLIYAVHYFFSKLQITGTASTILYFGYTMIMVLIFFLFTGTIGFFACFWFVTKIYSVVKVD
Sequence of UniProt P84103 (P84103 whole entry, looked up): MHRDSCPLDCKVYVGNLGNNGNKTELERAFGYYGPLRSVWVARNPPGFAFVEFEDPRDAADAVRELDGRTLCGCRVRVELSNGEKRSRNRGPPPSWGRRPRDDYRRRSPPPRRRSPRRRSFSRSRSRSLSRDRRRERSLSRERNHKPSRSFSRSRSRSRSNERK
Sequence of UniProt O15400 (O15400 whole entry, looked up): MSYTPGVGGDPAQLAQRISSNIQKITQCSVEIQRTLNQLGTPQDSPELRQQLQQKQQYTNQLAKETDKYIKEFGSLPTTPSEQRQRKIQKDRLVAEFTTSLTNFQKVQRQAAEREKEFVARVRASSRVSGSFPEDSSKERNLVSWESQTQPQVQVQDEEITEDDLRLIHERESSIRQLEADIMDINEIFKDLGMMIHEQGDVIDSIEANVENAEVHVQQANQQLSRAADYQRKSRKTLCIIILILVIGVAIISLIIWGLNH
Sequence of UniProt Q9UKI8 (Q9UKI8 whole entry, looked up): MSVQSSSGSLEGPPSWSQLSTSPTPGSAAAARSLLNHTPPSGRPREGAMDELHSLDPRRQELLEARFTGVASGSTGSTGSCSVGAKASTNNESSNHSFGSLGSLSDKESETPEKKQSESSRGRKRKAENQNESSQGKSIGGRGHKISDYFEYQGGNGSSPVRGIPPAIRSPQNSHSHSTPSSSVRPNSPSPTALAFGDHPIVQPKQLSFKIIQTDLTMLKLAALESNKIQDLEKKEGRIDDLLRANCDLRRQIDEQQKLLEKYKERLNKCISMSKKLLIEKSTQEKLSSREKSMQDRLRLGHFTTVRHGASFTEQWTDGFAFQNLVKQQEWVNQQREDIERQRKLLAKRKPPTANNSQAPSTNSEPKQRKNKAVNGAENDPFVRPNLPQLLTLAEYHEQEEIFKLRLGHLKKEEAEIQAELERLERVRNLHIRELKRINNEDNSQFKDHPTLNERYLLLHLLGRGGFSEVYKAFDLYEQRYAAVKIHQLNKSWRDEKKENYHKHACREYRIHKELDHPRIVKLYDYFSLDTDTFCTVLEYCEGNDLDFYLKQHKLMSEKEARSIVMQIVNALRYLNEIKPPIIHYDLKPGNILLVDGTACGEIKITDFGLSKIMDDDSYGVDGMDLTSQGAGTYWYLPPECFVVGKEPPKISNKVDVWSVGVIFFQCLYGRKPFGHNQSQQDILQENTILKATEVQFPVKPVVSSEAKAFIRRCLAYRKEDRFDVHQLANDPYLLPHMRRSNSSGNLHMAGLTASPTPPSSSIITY
Sequence of UniProt Q13501 (Q13501 whole entry, looked up): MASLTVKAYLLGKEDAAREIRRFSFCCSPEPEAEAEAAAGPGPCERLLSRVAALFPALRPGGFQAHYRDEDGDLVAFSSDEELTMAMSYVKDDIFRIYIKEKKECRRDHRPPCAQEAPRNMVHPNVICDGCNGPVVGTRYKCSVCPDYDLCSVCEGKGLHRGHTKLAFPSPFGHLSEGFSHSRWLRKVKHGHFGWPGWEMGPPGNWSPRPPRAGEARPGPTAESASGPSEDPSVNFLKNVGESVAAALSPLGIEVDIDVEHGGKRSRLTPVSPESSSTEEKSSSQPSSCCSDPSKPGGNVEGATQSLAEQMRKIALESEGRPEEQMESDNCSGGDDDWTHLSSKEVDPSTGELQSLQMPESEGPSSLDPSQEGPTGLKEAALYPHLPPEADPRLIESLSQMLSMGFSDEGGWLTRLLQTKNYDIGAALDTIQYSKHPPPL
Sequence of UniProt Q9BUA3 (Q9BUA3 whole entry, looked up): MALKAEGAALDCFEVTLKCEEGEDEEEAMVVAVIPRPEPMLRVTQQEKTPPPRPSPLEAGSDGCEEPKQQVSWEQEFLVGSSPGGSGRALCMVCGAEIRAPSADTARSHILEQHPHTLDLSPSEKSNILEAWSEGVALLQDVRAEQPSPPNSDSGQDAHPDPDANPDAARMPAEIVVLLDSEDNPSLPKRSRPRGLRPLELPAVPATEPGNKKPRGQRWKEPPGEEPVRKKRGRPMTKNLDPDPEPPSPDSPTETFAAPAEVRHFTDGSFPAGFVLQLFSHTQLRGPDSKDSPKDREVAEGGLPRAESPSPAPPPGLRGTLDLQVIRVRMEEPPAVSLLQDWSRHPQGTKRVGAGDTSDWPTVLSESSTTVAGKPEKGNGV

Target | log2 fold change (erlotinib) | log2 fold change [1] | log2 fold change [2] | log2 fold change [3] | log2 fold change [4] | log2 fold change [5] | log2 fold change [6] | log2 fold change [7] | log2 fold change [8] | log2 fold change [9] | log2 fold change (IRAK-1-4 Inhibitor I) | log2 fold change (ibrutinib) | log2 fold change [10] | log2 fold change (ralimetinib) | log2 fold change [11] | log2 fold change [12] | log2 fold change [13] | log2 fold change (pinometostat) | log2 fold change [14] | log2 fold change [15]
TIMM10 (UniProt P62072) | -0.109 | -0.021 | 0.137 | -0.011 | 0.044 | 0.051 | 0.072 | 0.029 | -0.014 | -0.016 | -0.06 | 0.024 | -0.041 | -0.145 | -0.026 | 0.047 | -0.09 | -0.078 | 0.031 | 0.174
SPECC1 (UniProt Q5M775) | 0.044 | -0.002 | 0.022 | 0 | 0.056 | 0.02 | -0.208 | -0.023 | 0.026 | 0.012 | 0.01 | -0.068 | -0.035 | -0.107 | 0.025 | 0.08 | 0.003 | -0.25 | 0.048 | -0.01
ST3GAL2 (UniProt Q16842) | 0.032 | 0.07 | -0.069 | 0.009 | -0.085 | -0.052 | -0.057 | 0.045 | -0.024 | 0.108 | -0.183 | -0.105 | -0.115 | -0.009 | 0.119 | -0.12 | 0.066 | -0.031 | -0.037 | 0.046
TM9SF2 (UniProt Q99805) | 0.012 | 0.025 | 0.037 | -0.006 | 0.027 | -0.021 | 0.04 | 0.009 | -0.04 | 0.063 | 0.06 | 0.01 | -0.04 | -0.049 | 0.021 | -0.436 (active) | -0.012 | -0.003 | 0.008 | 0.027
SLIRP (UniProt Q9GZT3) | 0.019 | 0.205 | 0.27 | -0.014 | 0.067 | 0.093 | 0.023 | -0.187 | -0.013 | -0.028 | 0.004 | 0.035 | -0.192 | -0.027 | -0.239 | -0.02 | 0.393 (active) | -0.016 | 0.088 | -0.342
STXBP2 isoform 3 (UniProt Q15833) | 0.088 | 0.139 | -0.109 | -0.049 | 0.096 | -0.004 | 0.05 | 0.026 | -0.058 | -0.166 | -0.11 | -0.057 | -0.021 | 0.172 | -0.065 | -0.364 (active) | 0.147 | 0.189 | 0.023 | 0.025
SQSTM1 (UniProt Q13501) | -0.058 | -0.008 | 0.101 | 0.037 | -0.017 | 0.108 | -0.004 | 0.02 | -0.135 | -0.045 | -0.006 | 0.012 | -0.298 (active) | -0.026 | 0.058 | -0.118 | 0.039 | 0.048 | 0.077 | -0.079
STAM2 (UniProt O75886) | -0.026 | 0.081 | 0.036 | -0.031 | 0.022 | 0.01 | 0.002 | -0.006 | -0.047 | -0.025 | 0.033 | 0.008 | -0.018 | 0.034 | 0.038 | -0.131 | 0.018 | 0.014 | -0.063 | 0.004
SPTBN1 (UniProt Q01082) | 0.003 | 0.067 | -0.065 | 0.011 | 0.03 | 0.046 | 0.021 | -0.055 | -0.067 | -0.071 | -0.079 | -0.013 | -0.033 | 0.08 | 0.043 | -0.094 | 0.024 | 0.044 | -0.012 | -0.001
STRN (UniProt O43815) | -0.03 | 0 | 0.033 | 0.013 | -0.008 | 0.005 | 0.213 (active) | 0.025 | -0.124 | 0.053 | 0.029 | 0.073 | -0.046 | 0.13 | -0.023 | 0.03 | -0.066 | -0.002 | -0.037 | 0
SRSF3 (UniProt P84103) | -0.074 | -0.03 | -0.35 | 0.053 | -0.074 | -0.009 | -0.003 | 0.006 | 0.097 | -0.107 | -0.207 | 0.11 | -0.035 | 0.112 | 0.19 | 0.083 | 0.152 | 0.064 | 0.125 | -0.134
TLK1 (UniProt Q9UKI8) | 0.012 | 0.038 | 0.041 | -0.012 | 0.042 | 0.005 | 0.01 | -0.034 | -0.032 | -0.014 | 0.027 | -0.003 | -0.089 | 0.02 | -0.032 | -0.064 | -0.041 | -0.041 | 0.019 | 0.218 (active)
SRFBP1 (UniProt Q8NEF9) | -0.256 | -0.082 | -0.114 | 0.039 | -0.03 | 0.104 | -0.08 | 0.082 | 0.069 | -0.065 | -0.081 | -0.037 | -0.099 | -0.022 | 0.091 | 0.137 | 0.25 | 0.018 | 0.21 | 0.023
TARS2 (UniProt Q9BW92) | 0.042 | -0.721 (active) | 0.021 | 0.003 | 0.086 | 0.038 | -0.03 | 0.003 | 0.001 | -0.058 | -0.076 | -0.043 | 0.009 | -0.029 | -0.078 | -0.219 (active) | 0.069 | -0.022 | 0.036 | 0.054
SPINDOC (UniProt Q9BUA3) | -0.013 | -0.017 | -0.01 | -0.044 | 0.036 | 0.074 | -0.063 | -0.066 | -0.129 | 0.09 | 0.029 | 0.089 | 0.017 | 0.084 | -0.01 | 0.103 | 0 | 0.075 | 0.093 | -0.24
STX7 (UniProt O15400) | 0.02 | -0.029 | 0.02 | 0.021 | -0.02 | 0.02 | -0.009 | -0.007 | 0 | 0.056 | -0.01 | 0.024 | 0.011 | -0.039 | 0.012 | -0.087 | -0.009 | -0.109 | 0 | 0.017
